Common to all, as to type: functional
For test [1], the system named is Plasmodium falciparum. The experiment in a line: GSK_TCMDC: Inhibition of Plasmodium falciparum 3D7 in whole red blood cells, using parasite LDH activity as an index of growth. Test compounds present at 2uM.
The test system of test [2] is Plasmodium falciparum. The experiment in a line: GSK_TCMDC: Inhibition of Plasmodium falciparum Dd2 in whole red blood cells, using parasite LDH activity as an index of growth. Test compounds present at 2uM.
Test [3] concerns HepG2. The test is described as follows: GSK_TCMDC: Percent inhibition of human HepG2 cell line. Test compounds present at 10uM.

Each structure is given as a SMILES string.

Turning to `Cc1ccc(F)c(OCC2CCCN(c3ccc(C(=O)NC4CC4)cn3)C2)c1` (stereo not given), the results for the Inhibition in test [1], in test [2] and in test [3] were 96%, 94% and 3%, respectively.

As for `c1ccc(CCNc2ncnc3c2[nH]c2ccccc23)cc1`, the Inhibition turned out to be 95% in test [1], 94% in test [2] and 50% in test [3].

As to `O=C(Nc1cccc(C(F)(F)F)c1)NC1CCN(c2ccnc3ccccc23)CC1.O=C(O)C(F)(F)F`, the Inhibition in test [1] is 100%; in test [2], 43%; in test [3], 23%.

In the case of `Cc1nc(-c2ccc(-c3ccc(C(=O)Nc4ccc(Cl)c(N5CCN(C)CC5)c4)cc3)c(C)c2)no1`, the Inhibition is listed as 100% in test [1], 47% in test [2] and 23% in test [3].

For the compound `C[C@H](N[C@H]1CCCc2c1[nH]c1ccc(Br)cc21)c1ccccc1.Cl`, the results for the Inhibition in test [1], in test [2] and in test [3] were 96%, 95% and 58%, respectively.

In the case of `COc1ccc(-c2cnc3[nH]cc(-c4ccc(C(=O)O)cc4)c3c2)cn1.O=C(O)C(F)(F)F`, the Inhibition in test [1] was 95%; in test [2], 99%; in test [3] it was 35%.

For `CC(Cc1ccc(NS(=O)(=O)c2ccc(CC(C)NCCc3cccc(Cl)c3)cc2)cc1)NCCc1cccc(Cl)c1` (stereo not given), the Inhibition was determined as 100% in test [1], 38% in test [2] and 12% in test [3].

Regarding `COc1cccc2c1CCN(CCN1CCC(NC(=O)c3ccc(-c4cccc(Cl)c4Cl)cc3)CC1)C2`, the Inhibition in test [1] is recorded as 100%; in test [2] it was 38%; in test [3], 47%.

For the compound `CC(CN(C)C)C(=O)Nc1cccc(-c2cccc(-c3nc4cc(F)ccc4[nH]3)c2)c1` (stereo not given), the Inhibition in test [1] is recorded as 100%; in test [2], 94%; in test [3], 29%.

Consider `NC(=O)c1ccc(NCC(=O)Nc2cccc(-c3cccc(-c4nc5cc(F)ccc5[nH]4)c3)c2)cc1`, for which the values for the Inhibition in test [1], in test [2] and in test [3] were 97%, 32% and 15%, respectively.

With `O=C(NCCN1CCC(NC(=O)c2ccc(-c3ccccn3)s2)CC1)c1ccc(Cl)c(Cl)c1.O=C(O)C(F)(F)F`, the Inhibition in test [1] stood at 97%; in test [2], 48%; in test [3], 24%.

With `COc1ccc(O)c(C(=O)NCCc2ccc(OC)c(-c3ccc(C(C)(C)C)cc3)c2)c1`, the Inhibition turned out to be 88% in test [1], 91% in test [2] and 11% in test [3].

In the case of `CCCNCc1ccc(-c2ccc(CN(C(=O)c3nn(-c4ccccc4)nc3C)C3CCOCC3)cc2)nc1.O=C(O)C(F)(F)F`, the Inhibition in test [1] was 98%; in test [2] it was 0%; in test [3], 14%.

For `COc1ccc(Cl)cc1NC(=O)C(C)N1CCN(S(=O)(=O)c2ccccc2F)CC1` (stereo not given), the figures for the Inhibition in test [1], in test [2] and in test [3] were 93%, 66% and 5%, respectively.

Regarding `Cc1cccc2nc(-c3ccc(-c4cccc(NC(=O)NCc5cccc(F)c5)c4)s3)[nH]c12`, the Inhibition is on record as 88% in test [1], 8% in test [2] and 24% in test [3].

Take `Cc1cccc2nc(-c3cccc(-c4ccc(NC(=O)c5ccncc5)cc4)c3)[nH]c12`: the Inhibition in test [1] was found to be 98%; in test [2], 74%; in test [3] it was 34%.

Consider `CCC(C)NC(=O)Nc1ccc(-c2cccc(-c3nc4cc(C(F)(F)F)ccc4[nH]3)c2)cc1` (stereo not given), for which the Inhibition in test [1] is recorded as 97%; in test [2], 0%; in test [3], 45%.

Turning to `CCN(CC)/C(=N/C(=N)Nc1ccc(Cl)c(Cl)c1)NCCCCCCN/C(=N\C(=N)Nc1ccc(Cl)c(Cl)c1)N(CC)CC`, the Inhibition in test [1] was found to be 94%; in test [2], 90%; in test [3] it was 1%.

On to `CC(=O)Nc1ncc(C(=O)Nc2cccc(-c3ccc(-c4nc5cc(C(F)(F)F)ccc5[nH]4)cc3)c2)s1`, for which the Inhibition in test [1] stood at 100%; in test [2], 94%; in test [3], 83%.

For the compound `CSc1cccc(NC(=O)c2cc3ccccc3oc2=O)c1`, the values for the Inhibition in test [1], in test [2] and in test [3] were 92%, 75% and 0%, respectively.

For `CCCn1c(Sc2ccc(C#N)c([N+](=O)[O-])c2)nnc1-c1ccc(OC)cc1`, the Inhibition amounted to 94% in test [1], 95% in test [2] and 0% in test [3].

For the compound `CC(=O)Nc1ccc(C(=O)Nc2cccc(-c3cccc(-c4nc5cc(C(F)(F)F)ccc5[nH]4)c3)c2)cn1`, the Inhibition is listed as 100% in test [1], 97% in test [2] and 8% in test [3].

For the compound `CC[C@H](C)CNC(=O)c1ccnc(-c2cccc(CN(C)C3CCN(C)CC3)c2)c1.O=C(O)C(F)(F)F`, the Inhibition is recorded as 100% in test [1], 33% in test [2] and 0% in test [3].

As to `O=C(O)C(F)(F)F.c1cc(-c2ccc(CNCCCn3ccnc3)cc2)cc(-c2nc3ccccc3[nH]2)c1`, the Inhibition is on record as 100% in test [1], 100% in test [2] and 17% in test [3].

Regarding `Cc1ccc2nc(C)cc(N/N=C/c3ccc([N+](=O)[O-])o3)c2c1`, the figures for the Inhibition in test [1], in test [2] and in test [3] were 100%, 99% and 15%, respectively.

For the compound `C#CC(C)(CO)N1CCCC1` (stereo not given), the Inhibition was determined as 95% in test [1], 1% in test [2] and 10% in test [3].

For the compound `c1csc(-c2ccc3c(c2)CC(NCc2c[nH]c4cnccc24)C3)c1` (stereo not given), the results for the Inhibition in test [1], in test [2] and in test [3] were 100%, 34% and 9%, respectively.

`Cc1cc(F)ccc1N(c1nc(-c2cc(Cl)ccc2Cl)cs1)C1CCNC1.O=C(O)C(F)(F)F` (stereo not given): the Inhibition in test [1] was found to be 99%; in test [2] it was 3%; in test [3] it was 19%.

Consider `CN=C(NC)c1cccc(NC(=O)C=Cc2ccc(C=CC(=O)Nc3cccc(C(=NC)NC)c3)cc2)c1.Cl`, for which the Inhibition in test [1] is on record as 98%; in test [2] it was 99%; in test [3], 21%.

With `CC(CN(C)C)C(=O)Nc1cccc(-c2cccc(-c3nc4ccccc4[nH]3)c2)c1` (stereo not given), the Inhibition in test [1] was 94%; in test [2], 25%; in test [3], 42%.

(Values after ChEMBL document CHEMBL1157539, “Thousands of chemical starting points for antimalarial lead identification” (Nature, 2010).)
